The record followed here is PubChem BioAssay AID686979 (National Center for Advancing Translational Sciences (NCATS), 2013).

Several values for one entry are separate records, joined by “and”; a condition that tells them apart may be missing. Equal values may be shown once. The campaign covered roughly 420,000 compounds. About 50,000 (12%) were called active. Another 26% or so got no clear call; they are omitted. This is one part of a sample in which actives are shown more often than they occur. Unmarked numbers belong to inactive results. Calls follow the shape of the dose curve; as a rule, active = well fitted inhibition curve with a large enough effect; inconclusive = small, poorly fitted or top-dose-only effect; inactive = flat fitted curve, though single readings scatter.
% is scaled to controls: 0 for no effect and ±100 for the full control effect; potency is read from the fitted curve at half-maximal effect.

The nature of the experiment: qHTS for Inhibitors of human tyrosyl-DNA phosphodiesterase 1 (TDP1): qHTS in cells in presence of CPT. Also: nearly all actives have a fitted effect of over 55% in size. As to conditions: chicken DT40 Tdp1-/-;hTDP1 cells + 20 nM CPT, ATP luminescence, 48 h; series mostly up to 46.2 µM; activity change, negative = growth inhibition: at the top concentration. From the text:
Human tyrosyl-DNA phosphodiesterase 1 (TDP1) is a novel repair gene, and we propose to use it as a new target for anticancer drug development. TDP1 is not an essential protein, but under treatment with topoisomerase I poison (camptothecin: CPT), TDP1 works as a critical factor for cell survival. To directly identify novel TDP1 inhibitors active in a cellular environment, we have knocked-out the Tdp1 gene in chicken DT40 cells (Tdp1-/-) and generated a complemented counterpart cells that contains a stable transfection of the human TDP1 gene (Tdp1-/-;hTDP1 cells). For the primary screen, Tdp1-/-;hTDP1 cells will be exposed to small molecules in the presence or absence of CPT, and their growth kinetics will be evaluated after 48 hours by measuring ATP activity. […] The hit compounds will then be evaluated in the presence or absence of CPT using Tdp1-/- cells. […] In tertiary assays, biochemical gel-based assays will be used to assess whether the hit compounds specifically target TDP1. To this end, we have screened this cell line against the MLSMR in two primary screens. In one screen we add CPT and in the other we screen in the absence of CPT; this AID represents the screen where CPT was present. NIH Chemical Genomics Center [NCGC] NIH Molecular Libraries Probe Centers Network [MLPCN] MLPCN Grant: MH095538 Assay Submitter (PI): Yves Pommier, NCI
DT40-hTDP1 cells with 20 nM Camptothecin (add 20 microL of 1 mM CPT stock in 1 L of cell culture medium) were dispensed at 400 cells/5microL/well in tissue culture treated 1536-well white wall/solid bottom assay plates (Greiner Bio-One North America, NC, U.S.A.) using a Multidrop Combi 8 channel dispenser (Thermo Fisher, Waltham, MA, USA). 23 nL compounds and controls were transferred using the pin tool (Kalypsys, San Diego, CA, USA) to the assay plates. The assay plates were then incubated at 37 masculineC for a minimum 48 hr. Three microL of Cell Titer Glo solution was added to the plates and incubated at RT in dark for 30 min. Luminescence was read using ViewLux (Perkin Elmer) with 1 sec exposure slow speed, high gain and 2x binning.
For orientation: qHTS replaces the single test concentration by a dilution series.
Take `CCOC(=O)N1CCC(NC(=O)CCc2ccccc2)CC1`: the “activity change, negative = growth inhibition” value is -3.28%. For the molecule `COCCN1C(=O)N[C@@H](c2ccccc2)C(C(=O)OC)=C1C`, the “activity change, negative = growth inhibition” value is -14.8%. Consider `O=C(Nc1ccccc1-c1nnn(CC(=O)N2CCN(c3ccccc3)CC2)n1)c1cccs1`, for which the Potency was 14.6 µM (active). With `Nc1nc(-c2ccccc2)cc(-c2ccccc2)n1`, the Potency was 16.4 µM (active). For the molecule `COc1cccc(CNC(=O)CCC2CCCN(C(=O)c3cc(C)[nH]n3)C2)c1` (configuration not stated), the “activity change, negative = growth inhibition” value is -15.1%. As for `COc1ccc(N(C)C(=O)C2CCN(S(=O)(=O)c3cc(Br)cc4c3N(C(C)=O)CC4)CC2)cc1`, the “activity change, negative = growth inhibition” value was -3.73%. In the case of `CC(CNC(=O)c1nnc(Cc2cccc(F)c2)o1)c1ccccc1` (configuration not stated), the “activity change, negative = growth inhibition” value is -28.6%.

Turning to `Cc1ccc2nnn(Cc3cccc(C(C)(C)C)c3O)c2c1`, the Potency is 20.6 µM (active). On to `CC(C#N)OC(=O)c1cccnc1SCC(=O)Nc1ccc2c(c1)OCO2` (configuration not stated), for which the “activity change, negative = growth inhibition” value is 14.5%. In the case of `Cn1c(=O)c(=O)n(C)c2cc(S(=O)(=O)NCCN3CCN(c4ccccc4F)CC3)ccc21`, the “activity change, negative = growth inhibition” value is 0.149%. On to `Cc1cccc([C@@H]2[C@@H]3C(=O)N(Cc4ccccc4)C(=O)[C@@H]3[C@]3(Cc4ccc(Cl)cc4)C(=O)N(c4cccc(Cl)c4)C(=O)N23)c1`, for which the “activity change, negative = growth inhibition” value is 9.53%. For the molecule `CC12CCC(C(=O)N(NC(=O)c3ccccc3O)C1=O)C2(C)C` (configuration not stated), the Potency was 20.6 µM (active). In the case of `CN(C)S(=O)(=O)c1cccc(NC(=O)COC(=O)/C=C/c2cccs2)c1`, the “activity change, negative = growth inhibition” value is 8.48%.

With `O=c1[nH]c2ccccc2n1C1CCN(CCOc2ccccc2)CC1`, the Potency is 3.66 µM (active). For the molecule `COc1ccccc1NC(=O)C1=C(C)Nc2ncnn2C1c1ccc(C)o1` (configuration not stated), the “activity change, negative = growth inhibition” value is 0.297%. As for `O=C(C[C@H]1C[C@H]2c3cc(NS(=O)(=O)c4ccc(F)cc4)ccc3O[C@H]2[C@H](CO)O1)NCc1cc(F)ccc1F`, the Potency was 16.4 µM (active). Take `OCCc1ccc(NCCc2ccco2)cc1`: the “activity change, negative = growth inhibition” value is -0.916%. Turning to `CCN1CCN(c2ccc(S(=O)(=O)N3CCCCC3)cc2NC(=O)c2cccc(NC(C)=O)c2)CC1`, the “activity change, negative = growth inhibition” value was -7.38%. `Nc1nc(SCC(=O)NNc2c(Cl)cc(Cl)cc2Cl)n[nH]1`: the “activity change, negative = growth inhibition” value was 13.5%. Turning to `CC1CN(C(=S)Nc2ccc(S(N)(=O)=O)cc2)CC(C)O1` (configuration not stated), the “activity change, negative = growth inhibition” value was -15.7%.

`Cc1ccc(NC(=O)Cn2sc3ccccc3c2=O)cc1`: the Potency was 4.61 µM (active). For `Cc1ccc(CNC(=O)C(=O)c2cn(CC(=O)N3CCCC3)c3ccccc23)cc1`, the “activity change, negative = growth inhibition” value was -29.5%. For the molecule `Cc1ccccc1N(C(=O)Cc1cccs1)C(C(=O)NC1CCCCC1)c1cn(C)nc1C` (configuration not stated), the “activity change, negative = growth inhibition” value was -25.4%. For the molecule `COc1cc(OC)cc(C(=O)NCCc2csc3nc(-c4ccccc4F)nn23)c1`, the “activity change, negative = growth inhibition” value is -21.4%. For the molecule `Brc1ccc(Nc2c3c(nc4ncnn24)CCC3)cc1`, the Potency was 25.9 µM (active). Take `COc1ccccc1-n1cnc2cc(NS(=O)(=O)c3ccccc3)ccc21`: the “activity change, negative = growth inhibition” value was -23.5%. For the molecule `C=CCN(CC=C)S(=O)(=O)c1ccc(C(=O)Nc2nc3c(s2)CCc2ccccc2-3)cc1`, the Potency was 16.4 µM (active).

For the molecule `COc1ccc(CCNC(=O)Cc2ccc(C)cc2)cc1OC`, the “activity change, negative = growth inhibition” value was -25.1%. On to `COc1ccc(C(=O)N[C@H](C(=O)NCc2ccccc2)C(C)C)cc1`, for which the “activity change, negative = growth inhibition” value is 1.15%.

For the molecule `O=C(CCNS(=O)(=O)c1ccccc1C(F)(F)F)Nc1ccncc1`, the “activity change, negative = growth inhibition” value was -23.4%. Same read-out and setting: next, `O=C(Nc1ccccc1C(=O)N1CCCCC1)c1ccco1`: -2.7%; `CC(=O)N1CCc2ccc(N)cc21`: 5.64%. The same measure, in the same setting: with `COc1cc(/C=C2\CCCc3c2nc2ccccc2c3C(=O)O)cc(Cl)c1O` the figure was 5.4%.

Take `COc1ccc(CCNC(=S)NC(=O)/C=C/c2ccc(C)cc2)cc1OC`: the “activity change, negative = growth inhibition” value is -23.2%.

In the case of `COc1ccc(S(=O)(=O)N2CCC(C(=O)NCCC(=O)NCc3cccc(OC)c3)CC2)cc1`, the “activity change, negative = growth inhibition” value is 7.57%. For the molecule `Cc1ccc(C(=O)C[n+]2cc(-c3ccccc3)n3c2CCCCC3)cc1`, the Potency is 5.62 µM (active) and 1.64 µM (active). `COc1cc2ccccc2cc1C(=O)Nc1ccncc1`: the “activity change, negative = growth inhibition” value is -17.4%. On to `COC(=O)c1ccc2nc(-c3ccc(C)cc3)c(Cc3ccc(OC)cc3C)n2c1`, for which the Potency is 23.1 µM (active). Regarding `COc1ccc(NC(=O)COC(=O)C2COc3ccccc3O2)cc1` (configuration not stated), the “activity change, negative = growth inhibition” value is -5.6%. On to `CN(C)NC(=O)C(NC(=O)c1ccc(N)cc1)C12CC3CC(CC(C3)C1)C2` (configuration not stated), for which the “activity change, negative = growth inhibition” value is 1.22%. With `COc1ccc(-c2cc(C(F)(F)F)nc(NCc3cccnc3)n2)cc1`, the “activity change, negative = growth inhibition” value was -5.03%. On to `COc1ccc2oc(C(=O)NCc3ccco3)c(C)c2c1`, for which the “activity change, negative = growth inhibition” value is -28.7%. The same measure, in the same setting: next, `Cc1cc(C)cc(NC(=O)C(OC(=O)c2ccc(O)cc2)c2ccccc2)c1` (configuration not stated): -20.1%.

For `CN1C(=O)[C@H]2[C@@H](/C=C/c3ccccc3)N3C(=O)CN(Cc4ccc(-c5ccccc5)cc4)C(=O)[C@@]3(C)[C@H]2C1=O`, the Potency was 25.9 µM (active). Take `COc1ccccc1CNS(=O)(=O)c1cc2c3c(c1)CCC(=O)N3CCC2`: the “activity change, negative = growth inhibition” value was -24.7%. As to `Cc1c(C(=O)NNC(=O)c2ccncc2)oc2ccccc12`, the “activity change, negative = growth inhibition” value is 22.9%. The same measure, in the same setting: next, `Nc1ccc(C(=O)N2CCN(S(=O)(=O)c3ccc(Cl)cc3)CC2)cc1[N+](=O)[O-]`: -66.4%; `CC1(C)CCCC2=C1CC1C(=O)N(c3ccccc3)C(=O)C1C2` (configuration not stated): -11.4%. As for `COc1ccc(Cn2c(-c3ccc(Cl)cc3)c[n+]3ccccc23)cc1`, the Potency was 1.84 µM (active). As for `O=C(O)c1cccc(S(=O)(=O)Nc2ccc(O)cc2Sc2nc3ccccc3s2)c1`, the “activity change, negative = growth inhibition” value is 23.1%.

`O=S(=O)(c1ccccc1)N1CCc2ccccc21`: the “activity change, negative = growth inhibition” value is 5.41%. On the same count and under the same terms, next, `CC[C@H](C)[C@@H](C(=O)N1CCNCC1)n1cc([C@@H](N)Cc2ccc(O)cc2)nn1`: -15%.
